Bioassay records as filed in PubChem.
FBW7 activator: activators of human E3 ligase FBW7. AlphaScreen FBW7–phospho-cyclin E peptide binding, activator screen. 0.13% of 650,000 active. Q969H0. normalized activity (activation), % at 26.1 µM. AID 1259310; in the data active = normalized activity above about 1.9%;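 also: purified mutant Fbw7 with reduced substrate affinity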
Target sequence (Q969H0 whole entry, looked up): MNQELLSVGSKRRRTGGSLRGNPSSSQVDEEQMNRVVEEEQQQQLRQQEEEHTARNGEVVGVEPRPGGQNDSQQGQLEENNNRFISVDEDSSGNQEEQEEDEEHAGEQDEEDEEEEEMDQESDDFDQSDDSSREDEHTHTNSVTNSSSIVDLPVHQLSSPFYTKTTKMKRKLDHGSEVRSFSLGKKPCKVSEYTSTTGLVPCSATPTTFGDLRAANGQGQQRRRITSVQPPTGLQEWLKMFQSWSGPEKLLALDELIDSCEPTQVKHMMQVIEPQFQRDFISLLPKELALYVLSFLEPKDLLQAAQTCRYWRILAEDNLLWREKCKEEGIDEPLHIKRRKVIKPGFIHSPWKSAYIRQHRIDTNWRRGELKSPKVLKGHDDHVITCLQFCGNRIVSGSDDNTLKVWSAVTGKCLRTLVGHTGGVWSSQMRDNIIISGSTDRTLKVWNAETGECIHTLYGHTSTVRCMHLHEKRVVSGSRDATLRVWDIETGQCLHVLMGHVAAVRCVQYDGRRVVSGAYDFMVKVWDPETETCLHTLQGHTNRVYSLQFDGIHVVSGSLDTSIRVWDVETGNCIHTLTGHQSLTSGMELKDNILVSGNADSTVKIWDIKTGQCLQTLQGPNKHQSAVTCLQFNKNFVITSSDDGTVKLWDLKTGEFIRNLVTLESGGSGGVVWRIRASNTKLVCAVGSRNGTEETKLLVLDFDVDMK
GPR151 activ: human GPR151 activation. PathHunter beta-arrestin GPR151 cells, luminescence. activation, % at 11.2 µM. 1% of 650,000 active. AID 1508602; in the data active = activation above about 4.9%
TEAD-YAP inh: TEAD-YAP interaction inhibition. HEK-TIYL cells, TEAD-Gal4/YAP UAS-luciferase luminescence. inhibition, % at 9.12 µM. 1.4% of 640,000 active. AID 1259422; in the data active = inhibition above about 32%
MITF inh: human MITF inhibition, primary screen; O75030; AlphaScreen MITF homodimerization, bead proximity signal; inhibition, % at 2.6 µM; 0.91% of 650,000 active; AID 1259374; in the data active = inhibition above about 50%
Numbers stand for hits; i = inactive; nt = no result shown. In the library only some 3.5% were active in any assay of this set; here they are far more common.

SMILES	FBW7 activator	GPR151 activ	TEAD-YAP inh	MITF inh
C=CCN(C)C(=O)c1cnc2scc(-c3ccc(Cl)cc3)n2c1=O	i	i	i	i
O=C1CCCN1CCn1cnc2c(NCCN3CCOCC3)nc(-c3ccc(N4CCOCC4)nc3)nc21	i	i	i	i
CCOC(=O)c1ccc(NC(=O)c2ccc(Cl)c(S(=O)(=O)N3CCOCC3)c2)cc1	i	i	73	i
COc1cccc(C(=O)/C=C\Nc2ccc(C)cc2)c1	i	i	59	i
O=C(/C=C/c1ccco1)NC(=S)NCc1cccnc1	i	i	47	i
O=C(COc1cccc(Cl)c1)Nc1ccccc1[N+](=O)[O-]	i	i	32.2	i
COc1ccc(Cl)cc1NS(=O)(=O)c1ccc(OC)c(C)c1C	i	i	42.5	i
Clc1ccc(Nc2nc(NCc3ccco3)c3ccccc3n2)cc1	i	i	i	i
c1csc(CNc2nccn3c(-c4ccc5c(c4)OCO5)cnc23)c1	i	i	i	i
O=C(c1cc(-c2cccs2)[nH]n1)N1CCN(c2ccccc2F)CC1	i	i	i	i
O=S(=O)(c1cccs1)N1CCN(c2cc(N3CCOCC3)ncn2)CC1	i	i	i	i
FC(F)(F)c1ccc(Nc2nc(Nc3ccc(N4CCOCC4)cc3)c3ncn(-c4ccsc4)c3n2)cc1	i	i	i	i
NC(=O)c1ccccc1Nc1nc(Nc2ccc(N3CCCC3=O)cc2)ncc1Cl	i	i	78	i
COc1ccc(CCNc2nc(Nc3ccc(N4CCOCC4)cc3)nc3nc[nH]c23)cc1	i	i	48.7	i
Cc1ccc(NC(=O)c2scc3c2CCCC3)cc1	i	i	i	i
CSc1nc(N)c2c(n1)NC1=C(C(=O)CC(C)(C)C1)C2c1ccncc1 (stereo not drawn)	i	i	i	i
COc1ccc(C(=O)NNC(=O)COc2ccc(C)cc2Br)cc1	i	i	i	i
CN1C(=O)N(C)C(NNC(N)=S)C1NNC(N)=S (stereo not drawn)	i	i	88	i
Cc1ccc(NC(=O)CSc2nc3nc(C)c(Cc4ccccc4F)c(C)n3n2)cc1	i	i	i	i
Cc1oc2ccc(Cl)cc2[n+]1CCCS(=O)(=O)O	i	i	i	i
CCOC(=O)N1CCN(C(c2ccccn2)c2ccc3cccnc3c2O)CC1 (stereo not drawn)	i	i	i	91
COc1ccc(F)cc1S(=O)(=O)NC(C)c1ccccc1 (stereo not drawn)	i	i	i	i
CCOc1ccc(CN2CCN(C(=O)c3c(OC)cccc3OC)CC2)cc1	i	i	i	i
Cc1cc(Nc2ccc(N3CCOCC3)cc2)nc(Nc2cccc(N(C)C)c2)n1	i	i	53.9	i
Cc1cc(C=C2C(=O)c3ccccc3C2=O)c(C)n1-c1cc(C(=O)O)cc(C(=O)O)c1	i	i	i	64
SMILES	FBW7 activator	GPR151 activ	TEAD-YAP inh	MITF inh
Cc1[nH]nc2ccc(Nc3nccc(-c4cncc(N5CCOCC5)c4)n3)cc12	i	i	77	i
Cc1ccc(NC(=O)C2C3C=CC4(O3)C2C(=O)N(CCN2CCOCC2)C4C(=O)NC2CCCC(C)C2C)cc1C (stereo not drawn)	i	i	i	i
Oc1ccc(-c2cnc3c(N4CCOCC4)nccn23)cc1	i	i	79	i
COC(=O)c1c(N)ncn1-c1ccccc1OC	i	i	i	i
Cc1cc(NC(=O)c2ccc3c(c2)OCCO3)on1	i	i	38.2	i
c1cc2ccc3ncc(-c4ccc(-c5ccn[nH]5)cc4)cc3c2cn1	2.0	i	i	i
CCN1C(=O)C(=Cc2ccc(-c3cccc(C(=O)O)c3)o2)C(=O)N(CC)C1=S	i	i	i	i
CCn1c(C)[n+](CCOC(C)=O)c2cc(Cl)c(Cl)cc21	i	i	i	i
O=C(Nc1ccc(Br)cc1)c1ccc(F)c(S(=O)(=O)NC2CCCCCC2)c1	i	i	40	i
COC(=O)CCNC(=O)NC(CCC(C)C)c1c(-n2cccc2)sc2c1CCN(C)C2 (stereo not drawn)	i	i	i	i
CC(=O)c1ccc(NC(=O)c2scc3c2CCCC3)cc1	i	i	72	i
COc1cc(C2Nc3ccccc3NC3=C2C(=O)CC(c2ccccc2Cl)C3)cc(Br)c1O (stereo not drawn)	i	i	43	i
N#CC1=C(SCC(=O)Nc2cc(Cl)cc(Cl)c2)NC(=O)CC1c1cccs1 (stereo not drawn)	i	i	43.1	i
CC(Oc1ccc2c(c1)OCO2)C(=O)NNC(=O)Nc1cccc(Cl)c1Cl (stereo not drawn)	i	i	i	i
CC(Sc1nnc(-c2ccncc2)o1)C(N)=O (stereo not drawn)	i	i	i	i
Cc1nn(C)cc1CN1CCc2ccc(NC(=O)C3CCCO3)cc2C1 (stereo not drawn)	i	i	i	i
O=C(/C=C/c1ccccc1[N+](=O)[O-])N1CCc2ccccc21	i	i	44	i
Fc1cc(-c2nc(Nc3cccc(Cn4ccnc4)c3)ncc2F)cc(N2CCOCC2)c1	i	i	94	i
COc1ccc(SCCCC(=O)Nc2c3c(nn2C)CCC3)cc1	i	i	45	i
CCN(CC)C(=O)C1CCCN(c2nc(NCCN3CCOCC3)c3ncn(C4CCCCC4)c3n2)C1 (stereo not drawn)	i	i	38	i
Cc1cc(C)n2nc(SCC(=O)Nc3ccccc3C(C)(C)C)nc2n1	i	i	i	i
C=CCn1c(C)cc(C(=O)COC(=O)/C=C/c2ccc(OCC#N)c(OC)c2)c1C	i	i	i	i
Cc1c(C(=O)Nc2cccc(Cl)c2)sc2ncnc(N3CCc4ccccc4C3)c12	i	i	i	i
N#C/C(=C\c1ccc(F)cc1)C(=O)Nc1ccc(C(=O)O)cc1	i	i	i	i
C(=N\Nc1nnc2c(n1)[nH]c1ccccc12)/c1ccccn1	i	i	56	i
O=C(Nc1ccc2c(c1)CN(C(=O)C1CCOCC1)CC2)c1ccccc1Cl	i	i	34.4	i
O=C(NCc1nnc2n1CCCCC2)c1ccc(-c2ccc(F)cc2)o1	nt	i	nt	nt
O=C(N/N=C/c1c(O)ccc2ccccc12)c1ccc(F)cc1	i	i	75.6	i
c1ccc2c(c1)CCN(c1nccc(Nc3ccc(N4CCOCC4)cc3)n1)C2	i	i	41	i
